Six1-Eya2 blk: Six1/Eya2 interaction inhibition | AlphaScreen GST-Six1/His-Eya2 binding, biochemical; active compounds read low | Q15475+O00167 | 360,000 compounds, 0.56% hits | activity change, % (concentration not given with the values); in the data active means activity change below about -65%; inconclusive means mostly about -30% to -63%; further: on the % scale 0 is the no-effect control and ±100 the full control effect
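Homogeneous AlphaScreen proximity assay pairing GST-Six1 with His-tagged Eya2 (added as 5X mix: 250 nM and 500 nM) in 50 mM Tris pH 8.0, 300 mM NaCl, 1 mM TCEP. Glutathione donor and nickel acceptor beads; 1 h, 37 °C, dark.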
JMJD2A Tudor inh: blocks the human JMJD2A Tudor domain. AID 504339. AlphaScreen JMJD2A-Tudor / H3K4me3 peptide binding. Potency, µM (doses to about 114 µM), for the others: at the highest dose activity change, negative = inhibition, usual class: inhibitors. 390,000 compounds, 4.4% hits. O75164; further: potency means the concentration at half of the fitted maximal effect; on the % scale 0 is the no-effect control and ±100 the full control effect; nearly all actives have a fitted effect of over 50% in size
Target sequence (O75164 whole entry, looked up, the tested form may be a part): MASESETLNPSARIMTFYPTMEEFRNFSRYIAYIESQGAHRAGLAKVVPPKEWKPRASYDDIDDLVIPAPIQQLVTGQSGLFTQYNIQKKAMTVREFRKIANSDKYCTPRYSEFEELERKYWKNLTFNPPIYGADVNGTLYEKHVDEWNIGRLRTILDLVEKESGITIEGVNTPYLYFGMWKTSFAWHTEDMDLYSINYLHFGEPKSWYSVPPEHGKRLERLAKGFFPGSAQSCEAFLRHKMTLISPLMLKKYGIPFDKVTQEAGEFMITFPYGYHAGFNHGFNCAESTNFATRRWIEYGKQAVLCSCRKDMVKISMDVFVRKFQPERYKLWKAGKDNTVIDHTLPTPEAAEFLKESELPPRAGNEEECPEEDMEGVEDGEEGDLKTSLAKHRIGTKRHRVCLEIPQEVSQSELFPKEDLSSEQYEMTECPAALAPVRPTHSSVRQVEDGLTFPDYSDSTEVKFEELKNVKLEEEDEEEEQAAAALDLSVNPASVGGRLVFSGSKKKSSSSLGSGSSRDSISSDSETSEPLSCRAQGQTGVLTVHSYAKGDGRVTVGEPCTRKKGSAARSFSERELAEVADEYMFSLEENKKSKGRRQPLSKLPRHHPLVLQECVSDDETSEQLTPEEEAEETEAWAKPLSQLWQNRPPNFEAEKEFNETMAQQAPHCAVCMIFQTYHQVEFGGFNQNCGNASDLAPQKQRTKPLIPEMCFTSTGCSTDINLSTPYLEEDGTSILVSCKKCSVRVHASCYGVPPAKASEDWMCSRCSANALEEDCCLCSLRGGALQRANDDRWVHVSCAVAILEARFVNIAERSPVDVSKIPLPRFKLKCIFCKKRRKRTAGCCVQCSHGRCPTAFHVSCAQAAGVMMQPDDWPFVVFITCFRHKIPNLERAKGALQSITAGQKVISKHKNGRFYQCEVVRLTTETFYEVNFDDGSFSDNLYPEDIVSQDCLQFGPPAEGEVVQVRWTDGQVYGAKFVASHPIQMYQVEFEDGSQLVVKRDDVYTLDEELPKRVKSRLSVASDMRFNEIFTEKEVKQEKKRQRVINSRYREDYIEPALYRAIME
CtBP-E1A blk: blocks the CtBP interaction with E1A. AlphaScreen GST-E1A/His-CtBP binding, 1536-well; active compounds read low. activity change, % (no concentration beside the values). 340,000 compounds, 0.49% hits. AID 651724; in the data active means activity change below about -65%; inconclusive means mostly about -30% to -63%; further: on the % scale 0 is the no-effect control and ±100 the full control effect
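Steps: dispense buffer (Tris pH 8.0, NaCl 300 mM, TCEP 1 mM, BSA, Tween 20); add 5X protein mix (GST-E1A, His-CtBP, 125 nM each); pin 23 nL compound; 2 h at 37 °C, dark; add 5X beads (50 ug/mL); 1 h; read.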
G9a inh: blocks human histone lysine methyltransferase G9a; 350,000 compounds, 8.8% hits; G9a H3K9 monomethylation, AlphaScreen, 2 h; Q96KQ7; AID 504332; Potency, µM (series often up to 102 µM), for the others: at the highest dose activity, negative = inhibition, actives largely listed as inhibitors; further: potency means the concentration at half of the fitted maximal effect; on the % scale 0 is the no-effect control and ±100 the full control effect; nearly all actives have a fitted effect of over 75% in size
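G9a (20 nM) was preincubated 15 min with compound, then reacted 2 h at room temperature with 500 nM biotin-H3K9 peptide and 20 µM SAM. Monomethyl-H3K9 detected by AlphaScreen using anti-H3K9me1 antibody.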
BAZ2B inh: BAZ2B (human) inhibition | AlphaScreen BAZ2B-H3K14Ac peptide displacement | Potency, µM (top dose mostly 114 µM), for the others: at the highest dose activity change, negative = inhibition, most hits filed as inhibitors | 360,000 compounds, 4.4% hits; further: potency means the concentration at half of the fitted maximal effect; on the % scale 0 is the no-effect control and ±100 the full control effect; nearly all actives have a fitted effect of over 60% in size
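Multi-concentration screen (max 110 uM) measuring displacement of acetylated histone H3 peptide from BAZ2B by AlphaScreen, using 50 nM protein, 50 nM peptide and 10 ug/mL streptavidin donor plus Ni-chelate acceptor beads.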
HP1b chromo inh: HP1-beta chromodomain-methylated histone interaction inhibition | P83916 | AlphaScreen HP1-beta / biotin-H3K9me3 peptide binding | Potency, µM (top dose mostly 114 µM), for the others: at the highest dose activity change, negative = inhibition, most hits filed as inhibitors | 390,000 compounds, 0.56% hits | AID 540317; further: potency means the concentration at half of the fitted maximal effect; nearly all actives have a fitted effect of over 70% in size
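Compound inhibition of the preformed complex between 50 nM HP1-beta and 50 nM biotinylated H3K9me3 peptide was read by AlphaScreen. Buffer was PBS pH 7.4 with 0.01% Tween-20. Incubations ran 30 min at room temperature, with 10 ug/mL donor/acceptor beads.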
Active calls of the source: *; ? = inconclusive; · = not tested or not shown; ! = not active in a repeat; [ ] = another dose, or the depositor's remark. The list is not random: actives were taken first. Their share in the collection is about 10%. Unless noted, the call rests on the fitted dose curve; in most records, active means well fitted inhibition curve with a large enough effect; inconclusive means small, poorly fitted or top-dose-only effect; inactive means no such curve, though single readings can be large or run the other way.

SMILES	Six1-Eya2 blk	JMJD2A Tudor inh	CtBP-E1A blk	G9a inh	BAZ2B inh	HP1b chromo inh
COc1ccc(-c2noc(CCC(=O)NCc3cccnc3)n2)cc1	0	-16%	2	5%	7%	-4%
COCCN(C(=O)CCc1ccc(OC)cc1)c1nnc(-c2ccncc2)s1	-1	-22%	10	?	-16%	42%
Cc1cccc(NC(=O)COC(=O)C2COc3ccccc3O2)c1C (stereo not drawn)	7	1%	-2	·	·	23%
CCCCNc1ccc(S(=O)(=O)c2cccc([N+](=O)[O-])c2)cc1[N+](=O)[O-]	0	-3%	4	7.9µM*	?	38%
Cn1c(=O)c2cc(S(=O)(=O)NC(C(=O)Nc3cccnc3)c3ccccc3)ccc2n(C)c1=O (stereo not drawn)	-7	-12%	4	8.9µM*	8%	43%
CN(CC(=O)Nc1cccc(F)c1)C(=O)c1cccc(-n2cccc2)c1	?	28µM*	-2	?	28µM*	?
COc1cc(CN2CCc3ccccc3C2)ccc1O	6	20µM*	·	14µM*	50µM*	?
S=c1[nH]nc(-c2cc(-c3ccccc3)n[nH]2)n1/N=C/c1ccccc1	-13	56µM*	-14	-127%[59 µM]	-14%	32%
CC1CCN(c2nc3ccc(C(=O)NCCCN4CCCCC4)cc3s2)CC1	-6	-15%	-2	·	6%	36%
CCCc1cnc2c(c1SCC(=O)NCc1ccc(C)cc1)c(=O)n(C)c(=O)n2C	·	-14%	·	10µM*	-23%	1%
O=C(O)c1cccc(Nc2nc(C(F)(F)F)nc3ccccc23)c1	-2	-9%	-6	-1%[59 µM]	-17%	20%
O=C(Cc1ccc(F)cc1)Nc1ccc(S(=O)(=O)N2CCCC2)cc1	-17	-4%	0	50µM*	7%	17%
Cc1ccc(NC(=O)Cc2ccc(-n3cccc3)cc2)c(C)c1	2	-36%[57.1 µM]	-4	1%	50µM*	9%
COc1cccc2cc(S(=O)(=O)c3ccc(F)c(C)c3)c(=O)oc12	·	-9%	·	-20%[59 µM]	-13%	30%
COc1cc(NC(=O)N2CCC(CN3CCCCCC3)CC2)cc(OC)c1OC	·	-21%	·	-43%[59 µM]	-3%	17%
O=C(O)c1cc(C(=O)O)cc(-c2ccc(/C=c3/sc4nc5ccccc5n4c3=O)o2)c1	?	22µM*	-9	2µM*	20µM*	16µM*
COc1ccc(/C(O)=C2/C(=O)C(=O)N(Cc3cccnc3)C2c2ccncc2)cc1F (stereo not drawn)	-18	-22%	-7	?	-32%	12%
O=C(Nc1ccc(F)cc1F)N1CCN(c2ncccn2)CC1	6	-7%	-1	-5%[59 µM]	-6%	25%
O=C(O)/C=C\C(=O)Nc1ccc(N2CCN(c3ccc(Cl)c(Cl)c3)CC2)cc1	-28	40µM*	-15	32µM*	32µM*	?
COc1ccc(N2C(=O)C(Cl)=C(N(CCO)Cc3ccccc3)C2=O)cc1	-7	-31%	-1	50µM*	?	25%
COC(=O)c1ccc(Cl)c(NC(=O)C2CCN(S(=O)(=O)Cc3ccccc3)CC2)c1	·	-4%	·	-8%[59 µM]	-17%	27%
COC(=O)[C@@H]1CC[C@H](C)[C@@H](c2ccc(C)cc2)N1C(=O)c1ccc(/C=N/O[C@@H](C)CN2CCCCc3nc(C)c(C)cc32)cc1	·	·	·	32µM*	19%	·
CC(=O)Nc1ccc(SCC(=O)Nc2sccc2C#N)cc1	15	-9%	-8	?	-12%	15%
COc1cccc(C2=CC(c3ccccc3)n3nnnc3N2)c1 (stereo not drawn)	1	-15%	-2	40µM*	3%	28%
CCOC(=O)C(C)N1C(=O)S/C(=C\c2ccc(-c3ccccc3C(=O)O)o2)C1=O (stereo not drawn)	?	22µM*	·	10µM*	25µM*	?
SMILES	Six1-Eya2 blk	JMJD2A Tudor inh	CtBP-E1A blk	G9a inh	BAZ2B inh	HP1b chromo inh
COc1ccc(Nc2oc(-c3ccc(COc4cccc(C)c4)o3)nc2C#N)cc1	·	-13%	·	-6%[59 µM]	-8%	31%
COc1ccc(C2c3[nH]c4ccccc4c3CCN2C(=O)c2cn3ccccc3n2)c(F)c1 (stereo not drawn)	-4	?	-2	·	22µM*	-5%
CC(C)[C@H](N)c1cn([C@@H](CO)C(=O)N2CCNCC2)nn1	4	-31%	4	27%[2.33 µM]	?	15%
Cc1ccc(CN2CCSCC2)cc1	2	22µM*	·	·	?	?
N#Cc1nc(Nc2ccc(Br)cc2)nc(NC2CCCC2)n1	·	-14%	·	·	·	·
CCOC(=O)NC1(NCC(C)C)Oc2ccccc2O1	10	?	-3	0.89µM*	0%	-14%
Cc1nc2nc(Cc3ccccc3)[nH]n2c(=O)c1Cc1ccccc1	-3	12%	-3	-44%[12.7 µM]	-2%	39%
CS(=O)(=O)N1N=C(c2ccco2)CC1c1ccc(Cl)cc1 (stereo not drawn)	3	-17%	-15	50µM*	-6%	6%
O=C(Nc1ccccn1)c1ccc([N+](=O)[O-])o1	-4	-5%	·	17%[59 µM]	10%	29%
Cc1cc(C(=O)CCC(=O)N(C)CC(=O)Nc2c(Cl)cccc2Cl)c(C)s1	-1	-10%	2	-31%	-2%	19%
CCc1n[nH]c(=S)n1/N=C/c1ccc2c(c1)OCO2	-3	4.5µM*	-2	·	-4%	9%
CC1Cc2cc(/C(O)=C3/C(=O)C(=O)N(Cc4ccncc4)C3c3ccc(N(C)C)cc3)ccc2O1 (stereo not drawn)	0	?	0	22µM*	?	12%
COc1ccc(NC(=O)CS(=O)(=O)c2cn(CC(=O)N3CCOCC3)c3ccccc23)cc1OC	-1	-22%	2	35µM*	1%	33%
Clc1ccc(-c2cnnc(-c3ccccn3)n2)cc1	-86*	10µM*	-84*	·	·	31%
COc1ccc(C2C(=O)N(C3CCC(C)CC3)CC(=O)N2CCC2=CCCCC2)cc1OC (stereo not drawn)	·	-17%	·	-9%[59 µM]	-12%	49%
O=C(Oc1cccnc1)c1ccc([N+](=O)[O-])cc1	?	-14%	-1	10µM*	?	20%
N/C(=N\OS(=O)(=O)c1ccccc1)c1ccccn1	?	3.5µM*	-2	?	22µM*	44%
Cc1ccc(C)c(N2CCN(C(=O)c3cc4c(=O)n(Cc5cccs5)ccc4nc3C)CC2)c1	·	?	·	-16%[59 µM]	-31%	3%
Cc1nc2[nH]c(=S)n(C)c(=O)c2nc1C	3	89µM*	-2	45µM*	-11%	15%
